According to PubChem BioAssay (Tox21):
Records with an inconclusive call do not appear. Calls of active or inactive are those of the source. Calls follow the shape of the dose curve; as a rule, active = well fitted inhibition curve with a large enough effect in the repeat runs; inconclusive = weak or mixed curves; inactive = flat fitted curve, though single readings scatter.

Test: qHTS assay to identify small molecule HDAC inhibitors (AID 1259364); also: top concentration of the series differs between compounds; nearly all actives have a fitted effect of over 45% in size
Details: HCT-116 HDAC-Glo I/II luminescence, 2 h; series mostly up to 92.4 µM; activity change, negative = inhibition: at the top concentration
From the text: U.S. Tox21 Program National Center for Advancing Translational Sciences [NCATS] NIH Chemical Genomics Center [NCGC] U.S. Environmental Protection Agency [EPA] National Institutes of Environmental Health Sciences [NIEHS] National Toxicology Program [NTP] U.S. Food and Drug Administration [FDA] Tox21 Assay Overview: Histone deacetylases (HDACs) are a group of epigenetic enzymes that regulate gene expression by histone deacetylation. HDACs are capable of introducing epigenetic modifications and such aberrations contribute to the onset and progression of several human diseases, thus making HDACs a popular therapeutic target. For identifying endogenous class I/II HDAC inhibitors a homogenous, luminogenic HDAC I/II cell based assay was used to measure the relative activity of class I and II HDACs from cells. Wild type HCT-116 cells were used to screen Tox21 libraries for identifying class I/II HDAC inhibitors.
Tox21 Assay Protocol Summary: HCT-116 cells were dispensed at 1,500 per well in 5uL of culture medium into white solid bottom 1536-well plates (Greiner Bio-One, Monroe, NC) using a Multidrop Combi (Thermo Scientific, Waltham, MA) dispenser. The assay plates were incubated at 37 C and 5% CO2 for an overnight, and then 23nL of compounds dissolved in DMSO and positive control were transferred using a Pintool station (Wako, San Diego, CA). The assay plates were incubated at 37C and 5% CO2 for 2hr. After compound treatment, 4uL of HDAC-Glo reagent (Promega Corporation, Madison, WI) was added to each well of the assay plates using Flying Reagent Dispenser (FRD, Aurora Discovery, San Diego, CA) and incubated the assay plates at room temperature for 30min. The luminescence signal was quantified using a ViewLux plate reader (Perkin Elmer, Shelton, CT).
% is scaled to controls: 0 for no effect and ±100 for the full control effect.

Compound | activity change, negative = inhibition | Potency
CN1CC[C@]23c4c5ccc(O)c4O[C@H]2[C@@H](O)C=C[C@H]3[C@H]1C5 | 9.71% (inactive) | –
Clc1ccc(Cl)c(Cl)c1 | – | inactive
Cc1cccc(C)c1NC1=NCCCS1 | -4% [at 42.5 µM] (inactive) | –
CC(CC(C(N)=O)(c1ccccc1)c1ccccc1)N(C)C (stereo not given) | -1.75% [at 42.5 µM] (inactive) | –
Nc1cccc2ccccc12 | – | inactive
COC1CC(=C(c2cccs2)c2cccs2)C[N+](C)(C)C1 (stereo not given) | 8.49% [at 42.5 µM] (inactive) | –
CN(C)C(=O)Nc1cccc(OC(=O)NC(C)(C)C)c1 | 0.0008% (inactive) | –
Cc1nc2ccccc2c(=O)n1-c1ccccc1Cl | 1.22% (inactive) | –
CCCCCCCCCCCCCCCl | -6.81% (inactive) | –
CC1(C)[C@H](C(=O)O[C@H](C#N)c2cccc(Oc3ccccc3)c2)[C@@H]1C=C(Br)Br | – | inactive
CCCBr | 0.75% (inactive) | –
CN(C)N | 1.56% (inactive) | –
CCc1cnc(C2=NC(C)(C(C)C)C(=O)N2)c(C(=O)O)c1 (stereo not given) | – | inactive
Cc1cnc(C2=NC(C)(C(C)C)C(=O)N2)c(C(=O)O)c1 (stereo not given) | -1.76% (inactive) | –
C[N+]1(CCC(C(N)=O)(c2ccccc2)c2ccccc2)CCCCC1 | -0.213% [at 42.5 µM] (inactive) | –
CCCCNC(=O)OCC#CI | – | inactive
Oc1cccc(Cl)c1 | -4.22% (inactive) | –
COc1cc(C[C@@H](C)N)c(OC)cc1Br | 0.13% (inactive) | –
CCCC(C)(COC(N)=O)COC(=O)NC(C)C (stereo not given) | – | inactive
Cc1ccc2c(C)cccc2c1 | -0.782% (inactive) | –

Compound | activity change, negative = inhibition | Potency
CCC1(CC)C(=O)NC(=O)NC1=O | -15.6% [at 42.5 µM] (inactive) | –
CCOC(=O)C1OC1(C)c1ccccc1 (stereo not given) | – | inactive
C=CCOC(=O)C(C)(C)OC(=O)c1cc(-n2c(=O)cc(C(F)(F)F)n(C)c2=O)ccc1Cl | 4.35% (inactive) | –
CN1CC[C@]23c4c5ccc(O)c4O[C@H]2[C@@H](O)CC[C@H]3[C@H]1C5 | 6.48% (inactive) | –
Nc1ccc2c(c1)Cc1ccccc1-2 | -9.65% (inactive) | –
CCOP(=O)(O)C(N)=O | 3.8% (inactive) | –
CC(C)(C)c1ccc(CCOc2ncnc3ccccc23)cc1 | -0.792% (inactive) | –
C[N+]1(CCF)[C@@H]2CC[C@H]1CC(OC(=O)C(O)(c1ccccc1)c1ccccc1)C2 (stereo not given in full) | 12.6% [at 42.5 µM] (inactive) | –
CC[N+]1(C)CCCC(OC(=O)C(O)(c2ccccc2)c2ccccc2)C1 (stereo not given) | 0.903% [at 42.5 µM] (inactive) | –
CC(C)(C)CC(C)(C)c1ccc(O)cc1 | -2.15% [at 42.5 µM] (inactive) | –
C=C(Cl)Cl | 2.61% (inactive) | –
CC(Oc1cccc(Cl)c1)C(=O)O (stereo not given) | 2.85% (inactive) | –
c1ccc2c(c1)-c1cccc3cccc-2c13 | – | inactive
C[N+](C)(C)CCOC(=O)C(O)(c1ccccc1)c1ccccc1 | -12.1% [at 42.5 µM] (inactive) | –
C#C[C@]1(O)CC[C@H]2[C@@H]3CCC4=CC(=O)CCC4=C3C=C[C@@]21CC | -0.204% [at 42.5 µM] (inactive) | –
COC(=O)C1(O)c2ccccc2-c2ccccc21 | -1.95% (inactive) | –
CC(C)C1(C)N=C(c2ncccc2C(=O)O)NC1=O (stereo not given) | -0.353% (inactive) | –
C[C@H]1[C@@H]2Cc3ccc(O)cc3[C@@]1(C)CCN2C | -6.18% [at 240 µM] (inactive) | –
CCCCCCCCCCCC[N+](C)(C)CCOc1ccccc1 | – | inactive
O=C(O)c1cc(Cl)ccc1Cl | -9.34% (inactive) | –
